CtBP-E1A blk: blocks the CtBP interaction with E1A; AID 651724; AlphaScreen GST-E1A/His-CtBP binding, 1536-well; stronger effect = lower value; activity change, % (concentration not given with the values); 340,000 tested, 0.49% active
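AlphaScreen with 125 nM GST-E1A and 125 nM His-CtBP (5X stocks) in Tris pH 8.0, 300 mM NaCl, BSA, Tween 20, TCEP. Compounds preincubated 2 h at 37 deg C, then glutathione donor/nickel acceptor beads added for 1 h at 37 deg C in dark.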
JMJD2E inh: inhibitors of human JMJD2E histone demethylase; B2RXH2; JMJD2E catalytic domain, FDH-coupled NADH fluorescence (FDH is formaldehyde dehydrogenase); Potency, µM (doses to about 57.1 µM), actives largely listed as inhibitors; 230,000 tested, 1.6% active; AID 2147; active = well fitted inhibition curve with a large enough effect, not every such curve was filed as active; inconclusive = small, poorly fitted or top-dose-only effect, or another doubt; inactive = no such curve, though single readings can be large or run the other way; also: nearly all actives have a fitted effect of over 50% in size
Target sequence (B2RXH2 1-337 limits assumed): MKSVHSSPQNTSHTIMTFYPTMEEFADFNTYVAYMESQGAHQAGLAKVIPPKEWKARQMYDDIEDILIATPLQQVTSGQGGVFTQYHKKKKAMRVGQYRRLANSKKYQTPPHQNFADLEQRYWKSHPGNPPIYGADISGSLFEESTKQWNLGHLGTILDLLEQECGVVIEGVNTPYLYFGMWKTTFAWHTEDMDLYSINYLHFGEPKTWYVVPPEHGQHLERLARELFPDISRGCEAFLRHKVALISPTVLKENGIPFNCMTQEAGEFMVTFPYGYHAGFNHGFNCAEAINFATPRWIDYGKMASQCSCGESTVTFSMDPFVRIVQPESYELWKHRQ
KCNH2 WT inh: inhibitors of human wildtype KCNH2 potassium channel; Q12809; activity change, % at 1.84 µM; AID 720551; 340,000 tested, 0.37% active; U2OS, BacMam KCNH2, thallium flux FluxOr; stronger effect = lower value;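 active = maximum activity change below -70%; inconclusive = maximum activity change between -70% and -50%; inactive = maximum activity change above -50%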
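U2OS cells transduced with wild-type KCNH2 virus are loaded with FluxOr dye for 45 min, and thallium flux is measured in kinetic reads before and after stimulation buffer. Rate constants are normalized to DMSO controls.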
KCNH2 3.1 inh: KCNH2 3.1 (human) potassium channel inhibition; activity change, % (tested at about 1.8 µM); U2OS KCNH2 3.1, thallium flux FluxOr; stronger effect = lower value; 340,000 tested, 0.95% active;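 active = maximum activity change below -70%; inconclusive = maximum activity change from -70% to -50%; inactive = maximum activity change above -50%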;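 also: thallium influx rate constant from kinetic fluorescence after stimulation buffer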
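FluxOr-based Tl+ influx in U2OS cells transduced with KCNH2 3.1 virus; rate constants normalized to DMSO controls.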
Six1-Eya2 inh: blocks human Six1 binding to Eya2. Q15475+O00167. AlphaScreen GST-Six1/His-Eya2 binding, biochemical; stronger effect = lower value. activity change, % (test concentration not listed). 360,000 tested, 0.56% active. AID 651725
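Homogeneous AlphaScreen proximity assay pairing GST-Six1 with His-tagged Eya2 (added as 5X mix: 250 nM and 500 nM) in 50 mM Tris pH 8.0, 300 mM NaCl, 1 mM TCEP. Glutathione donor and nickel acceptor beads; 1 h, 37 °C, dark.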
A number is an active result; ! = not active in a repeat. Rows were chosen to be rich in hits. Some 2% of all compounds tested hit in one or more screens of this group. Rule as the data show it, unless noted: active = activity change below about -65%; inconclusive = mostly about -30% to -63%; inactive = weaker than that.

Results for CC1(C)c2ccccc2N(CC(N)=O)C12C=Cc1ccccc1O2 (stereo unspecified) ?
CtBP-E1A blk: inactive; JMJD2E inh: inactive; KCNH2 WT inh: inactive; KCNH2 3.1 inh: inactive; Six1-Eya2 inh: inactive

How did NC(=S)NN=Cc1cc(-c2cccc(N)c2)ccn1 do in these assays?
CtBP-E1A blk: -81.0; KCNH2 WT inh: inactive; KCNH2 3.1 inh: inactive; Six1-Eya2 inh: -88.2

How did COC(=O)c1cccc(NC(=O)CN2CCN(c3ccc(OC)cc3)CC2)c1 do in these assays?
CtBP-E1A blk: inactive; JMJD2E inh: inactive; KCNH2 WT inh: inactive; KCNH2 3.1 inh: inactive; Six1-Eya2 inh: inactive

What do the screens show for `Cc1cc(=O)c(C(=O)O)nn1-c1ccccc1[N+](=O)[O-]`?
CtBP-E1A blk: inactive; KCNH2 WT inh: inactive; KCNH2 3.1 inh: inactive; Six1-Eya2 inh: inactive

Results for COc1cc(NC(C)CCCNC(C)C)c2ncccc2c1OC (stereo unspecified) ?
CtBP-E1A blk: inactive; KCNH2 WT inh: inactive; KCNH2 3.1 inh: inactive; Six1-Eya2 inh: inactive

How did Oc1ccccc1-c1nc(NCC2CCCO2)c2ccccc2n1 (stereo unspecified) do in these assays?
CtBP-E1A blk: inactive; JMJD2E inh: inactive; KCNH2 WT inh: inactive; KCNH2 3.1 inh: inactive; Six1-Eya2 inh: inactive

How did S=C1NC[C@H](Cc2ccccc2)N1CC1CCN(CCCC2CCCC2)CC1 do in these assays?
CtBP-E1A blk: inactive; KCNH2 WT inh: inactive; KCNH2 3.1 inh: -88; Six1-Eya2 inh: inactive

What do the screens show for `NC(=O)CSc1nnc(Cc2ccc3c(c2)OCO3)n1C1CCCCC1`?
CtBP-E1A blk: inactive; JMJD2E inh: inactive; KCNH2 WT inh: inactive; KCNH2 3.1 inh: -77; Six1-Eya2 inh: inactive

How did Cc1cc(-c2csc(NC(=O)c3ccc(S(=O)(=O)N(C)C)cc3)n2)c(C)n1-c1ccccc1 do in these assays?
CtBP-E1A blk: inactive; JMJD2E inh: 28.2µM; KCNH2 WT inh: inactive; KCNH2 3.1 inh: inactive; Six1-Eya2 inh: inactive

What do the screens show for `Cc1nnc(NC(=O)c2ccc(F)c(S(=O)(=O)N3CCOCC3)c2)s1`?
CtBP-E1A blk: inactive; KCNH2 WT inh: inactive; KCNH2 3.1 inh: inactive; Six1-Eya2 inh: inactive

What do the screens show for `COc1ccc(-c2c(-c3cc(OC)cc(OC)c3)n(C)c3ccc(-c4ccc(S(N)(=O)=O)cc4)cc23)cc1`?
CtBP-E1A blk: inactive; KCNH2 WT inh: inactive; KCNH2 3.1 inh: -89; Six1-Eya2 inh: inactive

How did Cc1ccc(NC(=O)C(=O)NCCN2CCN(Cc3ccc([N+](=O)[O-])cc3)CC2)cc1 do in these assays?
CtBP-E1A blk: inactive; JMJD2E inh: inactive; KCNH2 WT inh: -82.2; KCNH2 3.1 inh: -108.1; Six1-Eya2 inh: inactive

What do the screens show for `COc1ccc(OC)c(NC(=O)CSc2nnc(Cc3cccn3C)n2-c2ccc(F)cc2)c1`?
CtBP-E1A blk: inactive; JMJD2E inh: inactive; KCNH2 WT inh: inactive; KCNH2 3.1 inh: inactive; Six1-Eya2 inh: inactive

How did COc1ccc(NC(=O)N(C)[C@H]2C[C@H]3c4[nH]c5ccccc5c4CCN3C[C@H]2[C@H](C)O)cc1 do in these assays?
CtBP-E1A blk: inactive; KCNH2 WT inh: inactive; KCNH2 3.1 inh: inactive; Six1-Eya2 inh: inactive

Results for CSc1ccccc1C(=O)C1CCCN(Cc2c(C)n(C)n(-c3ccccc3)c2=O)C1 (stereo unspecified) ?
CtBP-E1A blk: inactive; JMJD2E inh: inactive; KCNH2 WT inh: -149.5; KCNH2 3.1 inh: -188.0; Six1-Eya2 inh: inactive

What do the screens show for `Cn1ccc(C(=O)OCC(=O)Nc2ccccc2)n1`?
CtBP-E1A blk: inactive; KCNH2 WT inh: inactive; KCNH2 3.1 inh: inactive; Six1-Eya2 inh: inactive

Results for COCCn1c(SCC(=O)Nc2ccc(Cl)c(S(=O)(=O)N(C)C)c2)nc2ccccc21 ?
CtBP-E1A blk: inactive; JMJD2E inh: inactive; KCNH2 WT inh: -118; KCNH2 3.1 inh: inactive; Six1-Eya2 inh: inactive

Results for Cc1c(C(=O)N(C)C)c2ccc(Cl)cc2n1O ?
CtBP-E1A blk: inactive; JMJD2E inh: inactive; KCNH2 WT inh: inactive; KCNH2 3.1 inh: -107.3; Six1-Eya2 inh: inactive

What do the screens show for `CCOC(=O)C1CCN(C(=O)c2ccccc2NS(=O)(=O)c2ccc(C)cc2)CC1`?
CtBP-E1A blk: inactive; KCNH2 WT inh: inactive; KCNH2 3.1 inh: inactive; Six1-Eya2 inh: inactive

How did CC1CCN(CCCCOc2ccccc2F)CC1 do in these assays?
CtBP-E1A blk: inactive; KCNH2 WT inh: inconclusive; KCNH2 3.1 inh: inactive; Six1-Eya2 inh: inactive

What do the screens show for `COc1ccc(CCN(C)C(=O)CNC(=O)c2ccc3c(c2)OCO3)cc1OC`?
CtBP-E1A blk: inactive; KCNH2 WT inh: inactive; KCNH2 3.1 inh: inactive; Six1-Eya2 inh: inactive

Results for CC1=NN2C(=N)/C(=C\c3ccc(SCc4ccccc4)o3)C(=O)N=C2S1 ?
CtBP-E1A blk: inactive; JMJD2E inh: inactive; KCNH2 WT inh: inactive; KCNH2 3.1 inh: inactive; Six1-Eya2 inh: inactive

What do the screens show for `CC(NC(=O)c1ccc(=O)oc1)c1ccccc1` (stereo unspecified)?
CtBP-E1A blk: inactive; JMJD2E inh: inactive; KCNH2 WT inh: inactive; KCNH2 3.1 inh: inactive; Six1-Eya2 inh: inactive

How did CCCc1ncc(C(O)c2cccc(OC)c2OC)n1C (stereo unspecified) do in these assays?
CtBP-E1A blk: inactive; JMJD2E inh: inactive; KCNH2 WT inh: inactive; KCNH2 3.1 inh: inactive; Six1-Eya2 inh: inactive

Results for COc1cc(C(=O)NC2CCCc3ccccc32)ccc1OCC(=O)Nc1ccc(F)cc1 (stereo unspecified) ?
CtBP-E1A blk: inactive; JMJD2E inh: inactive; KCNH2 WT inh: inactive; KCNH2 3.1 inh: inactive; Six1-Eya2 inh: inactive

What do the screens show for `CCN1CCN(CCNC(=O)Nc2ccc([N+](=O)[O-])cc2)CC1`?
CtBP-E1A blk: inactive; JMJD2E inh: inactive; KCNH2 WT inh: inactive; KCNH2 3.1 inh: inactive; Six1-Eya2 inh: inactive

Results for O=C(Cn1nc2ccccc2n1)N/N=C/c1cc([N+](=O)[O-])ccc1O ?
JMJD2E inh: inactive; KCNH2 WT inh: inactive; KCNH2 3.1 inh: inactive; Six1-Eya2 inh: inconclusive

How did Oc1cc(O)c2c(c1)O[C@H](c1ccc(O)c(O)c1)[C@H](O)C2 do in these assays?
CtBP-E1A blk: inactive; JMJD2E inh: 11.2µM!; KCNH2 WT inh: inactive; KCNH2 3.1 inh: inactive; Six1-Eya2 inh: inactive

How did Cc1cc(N2C3CCC2CC(O)(c2ccc(F)cc2)C3)nc(-c2ccccc2)n1 (stereo unspecified) do in these assays?
CtBP-E1A blk: inactive; JMJD2E inh: inactive; KCNH2 WT inh: inactive; KCNH2 3.1 inh: -71.8; Six1-Eya2 inh: inactive

What do the screens show for `O=C(CC1S/C(=N\S(=O)(=O)c2ccccc2)N(c2ccccc2)C1=O)Nc1ccc(F)cc1` (stereo unspecified)?
CtBP-E1A blk: inactive; JMJD2E inh: inactive; KCNH2 WT inh: inactive; KCNH2 3.1 inh: -80.3; Six1-Eya2 inh: inactive

Results for Cc1nc(N2CCN(c3ccccn3)CC2)c2c(C)c(C(=O)Nc3c(C)cc(Br)cc3C)sc2n1 ?
CtBP-E1A blk: inactive; KCNH2 WT inh: inactive; KCNH2 3.1 inh: -80; Six1-Eya2 inh: inactive

How did Cc1ccc(NC(=O)C2CC(=O)N(Cc3ccco3)C2)cc1 (stereo unspecified) do in these assays?
CtBP-E1A blk: inactive; JMJD2E inh: inactive; KCNH2 WT inh: inactive; KCNH2 3.1 inh: inactive; Six1-Eya2 inh: inactive

Results for Cc1ccc(C)c(N2CCN(C(=O)C3CCCN(S(=O)(=O)c4c(C)noc4C)C3)CC2)c1 (stereo unspecified) ?
CtBP-E1A blk: inactive; JMJD2E inh: inactive; KCNH2 WT inh: inactive; KCNH2 3.1 inh: inactive; Six1-Eya2 inh: inactive

What do the screens show for `CCN(C(=O)c1cccs1)c1nc(-c2ccc(OC)cc2)cs1`?
CtBP-E1A blk: inactive; JMJD2E inh: inconclusive; KCNH2 WT inh: inactive; KCNH2 3.1 inh: inactive; Six1-Eya2 inh: inactive
